Measurements taken from article PMC6602471.

What follows are sequences tested against RUNX1 (Homo sapiens, UniProt Q01196 1-453) (assay: custom PBM; custom protein-binding microarray; buffer, salt, pH and temperature not stated; high values mean tight binding). Settings: dsDNA, one strand shown.
Sequence of RUNX1 (Q01196 whole entry): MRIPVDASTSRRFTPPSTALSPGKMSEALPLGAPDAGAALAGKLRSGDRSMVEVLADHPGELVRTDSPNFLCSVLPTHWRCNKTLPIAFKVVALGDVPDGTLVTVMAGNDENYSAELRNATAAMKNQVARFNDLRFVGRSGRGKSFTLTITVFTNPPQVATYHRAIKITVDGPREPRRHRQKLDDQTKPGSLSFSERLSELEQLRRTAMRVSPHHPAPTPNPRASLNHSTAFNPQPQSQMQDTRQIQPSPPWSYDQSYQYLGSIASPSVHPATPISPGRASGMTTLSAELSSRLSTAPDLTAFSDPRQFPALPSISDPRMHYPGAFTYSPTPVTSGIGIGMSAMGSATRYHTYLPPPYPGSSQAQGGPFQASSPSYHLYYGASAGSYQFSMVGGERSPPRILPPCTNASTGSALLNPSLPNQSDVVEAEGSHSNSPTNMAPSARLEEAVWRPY
In the case of “CGCGCACTCTGTGGTTCCGCACATACGCACACATACACATACACACATACACATACGCAC”, the binding signal is reported as 11.4 log fluorescence intensity.
In the case of “CGCGCACTCTGTGGTTGCTCACATACGCACACATACACATACACACATACACATACGCAC”, the binding signal is reported as 11.4 log fluorescence intensity.
For “GCGCACATTTCACGTAAATCATACACGCACACATACACATACACACATACACATACGCAC”, the binding signal was 10.9 log fluorescence intensity.
With “GCATACGGCAGACGTCAGCCACATACGCACACATACACATACACACATACACATACGCAC” the binding signal was 11 log fluorescence intensity.
In the case of “GCATACGGGTGACGTCAGCCACATACGCACACATACACATACACACATACACATACGCAC”, the binding signal is reported as 10.9 log fluorescence intensity.
For “GCGCACATCTCCCGTAAATCATACACGCACACATACACATACACACATACACATACGCAC”, the binding signal was 10.9 log fluorescence intensity.
In the case of “GCGCACATTTCCCGTAACTCATACACGCACACATACACATACACACATACACATACGCAC”, the binding signal is reported as 11 log fluorescence intensity.
“CGCGCACACTGTGGTTGCGCACATACGCACACATACACATACACACATACACATACGCAC” was tested, and the binding signal was 11.2 log fluorescence intensity.
“GCGCACATTCCCCGTAAATCATACACGCACACATACACATACACACATACACATACGCAC” was tested, and the binding signal was 11 log fluorescence intensity.
“GCATACGGCTGACGTCAACCACATACGCACACATACACATACACACATACACATACGCAC” was tested, and the binding signal was 11 log fluorescence intensity.
“GCATACGGCTGACCTCAGCCACATACGCACACATACACATACACACATACACATACGCAC” was tested, and the binding signal was 11 log fluorescence intensity.
For “CGCGCACTCTGTGTTTGCGCACATACGCACACATACACATACACACATACACATACGCAC”, the binding signal was 11 log fluorescence intensity.
In the case of “CGCGCATTCTGTGGTTGCGCACATACGCACACATACACATACACACATACACATACGCAC”, the binding signal is reported as 11.4 log fluorescence intensity.
In the case of “CGCGCACTTTGTGGTTGCGCACATACGCACACATACACATACACACATACACATACGCAC”, the binding signal is reported as 11.6 log fluorescence intensity.
For “GCGCACATTTCCCGCAAATCATACACGCACACATACACATACACACATACACATACGCAC”, the binding signal was 11.1 log fluorescence intensity.
With “GCGCACATTTCCCGTAAACCATACACGCACACATACACATACACACATACACATACGCAC” the binding signal was 11 log fluorescence intensity.
With “CGCGCACTCTGTGGTTGTGCACATACGCACACATACACATACACACATACACATACGCAC” the binding signal was 11.3 log fluorescence intensity.
For “CGCGCACTCTGTGGTTTCGCACATACGCACACATACACATACACACATACACATACGCAC”, the binding signal was 12.3 log fluorescence intensity.
“GCATACGGCTGACGTGAGCCACATACGCACACATACACATACACACATACACATACGCAC” was tested, and the binding signal was 10.9 log fluorescence intensity.
“CGCGCACTATGTGGTTGCGCACATACGCACACATACACATACACACATACACATACGCAC” was tested, and the binding signal was 11.3 log fluorescence intensity.
In the case of “GCGCACCTTTCCCGTAAATCATACACGCACACATACACATACACACATACACATACGCAC”, the binding signal is reported as 10.9 log fluorescence intensity.
“GCATACGGCTGAGGTCAGCCACATACGCACACATACACATACACACATACACATACGCAC” was tested, and the binding signal was 10.9 log fluorescence intensity.
With “GCGCACATTTCCCGTACATCATACACGCACACATACACATACACACATACACATACGCAC” the binding signal was 11 log fluorescence intensity.
In the case of “GCATACAGCTGACGTCAGCCACATACGCACACATACACATACACACATACACATACGCAC”, the binding signal is reported as 11 log fluorescence intensity.
In the case of “GCATACGGCTAACGTCAGCCACATACGCACACATACACATACACACATACACATACGCAC”, the binding signal is reported as 11 log fluorescence intensity.
“GCGCACATTTCCCGTTAATCATACACGCACACATACACATACACACATACACATACGCAC” was tested, and the binding signal was 11 log fluorescence intensity.
In the case of “CGCGCACTGTGTGGTTGCGCACATACGCACACATACACATACACACATACACATACGCAC”, the binding signal is reported as 11 log fluorescence intensity.
In the case of “CGCGCACTCAGTGGTTGCGCACATACGCACACATACACATACACACATACACATACGCAC”, the binding signal is reported as 11 log fluorescence intensity.
For “GCATACGGCTGCCGTCAGCCACATACGCACACATACACATACACACATACACATACGCAC”, the binding signal was 11 log fluorescence intensity.
“CGCGCAGTCTGTGGTTGCGCACATACGCACACATACACATACACACATACACATACGCAC” was tested, and the binding signal was 11.4 log fluorescence intensity.
In the case of “GCGCACTTTTCCCGTAAATCATACACGCACACATACACATACACACATACACATACGCAC”, the binding signal is reported as 11 log fluorescence intensity.
For “GCATACTGCTGACGTCAGCCACATACGCACACATACACATACACACATACACATACGCAC”, the binding signal was 10.9 log fluorescence intensity.
